Measured values from PubChem BioAssay (NCATS).
Inconclusive results are not listed. A call without a number means that no potency is given here. Calls of active or inactive are those of the source. The call rests on the fitted dose curve; in most records, active means well fitted inhibition curve with a large enough effect; inconclusive means small, poorly fitted or top-dose-only effect; inactive means flat fitted curve, though single readings scatter.

Target: Calcium and integrin-binding protein 1 (Homo sapiens) (UniProt Q99828)
Test: Primary qHTS for Identification of Calcium Integrin Binding Protein 1 (CIB1) Competitor (AID 1508620); further: top concentration of the series differs between compounds
Details: CIB1-GST / FITC-alphaIIb peptide fluorescence polarization; series mostly up to 114 µM
In short: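 Fluorescence polarization competition: GST-tagged CIB1 (1 uM final) preincubated with compound 15 min at room temperature, then FITC-labelled alphaIIb peptide (100 nM final) added. After 15 min at room temperature, polarization read at Ex 480/Em 540.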

Sequence of Calcium and integrin-binding protein 1 (Homo sapiens) (Q99828 whole entry, looked up): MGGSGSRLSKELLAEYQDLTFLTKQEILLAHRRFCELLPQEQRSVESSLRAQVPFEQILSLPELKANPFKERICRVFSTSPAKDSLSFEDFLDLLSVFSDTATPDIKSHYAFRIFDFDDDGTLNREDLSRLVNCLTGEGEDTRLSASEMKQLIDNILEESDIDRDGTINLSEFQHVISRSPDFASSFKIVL

SMILES | Potency
FC(F)(F)c1ccccc1-c1nc(NCc2ccc(Cl)cc2)c2ccccc2n1 | inactive
C=Cc1nc(Nc2cc(F)cc(F)c2)nc(NC2CCCC2)n1 | inactive
Cc1ccc(-c2ccc(C(C)Nc3nc(-c4ccccc4C(C)C)ncc3C)cc2)cn1 (centres undefined) | inactive
S=C(NCCCc1cnc[nH]1)NCCN(Cc1ccc(Cl)c(Cl)c1)c1ccc(Br)cn1 | inactive
CCC(O)(c1nnc(NCc2ccc3c(-c4ccc(F)cc4)cc(=O)oc3c2)o1)C(F)(F)F (centres undefined) | inactive
c1csc(CNc2ncnc3ccc(-c4ccc5c(c4)OCO5)cc23)n1 | inactive
Cc1ccnc(NC(=S)N2CCN(c3ccc(F)cc3)CC2)c1 | inactive
Fc1cc(Nc2nc(-c3ccncc3)nc3ccccc23)ccc1-c1cn[nH]c1 | inactive
COc1ccc(C2Nc3ccccc3C(=O)N2Cc2ccco2)cc1COc1c(C(C)C)cccc1C(C)C (centres undefined) | inactive
CC(C)c1ccccc1-c1nccc(NCc2ccc(-c3ccnc(C(F)(F)F)c3)cc2)n1 | inactive
CCOc1ccccc1-c1nnc2n1N=C(c1cccc(OC)c1)CS2 | inactive
O=c1c(Nc2ccc(Cl)c(Cl)c2)c(Nc2nnc(-c3ccncc3)s2)c1=O | inactive
O=C(Nc1ccc2ccccc2c1)Nc1nnc(-c2ccncc2)s1 | inactive
Cc1nc(CN=C2NC3=C(C(=O)CCC3)C(c3[nH]ncc3Cl)N2)cs1 (centres undefined) | inactive
Nc1scc2c(C(=O)O)nn(-c3ccccc3)c(=O)c12 | inactive
COc1ccc(C2=Nn3c(nnc3-c3ccccc3OC)SC2)cc1OCC1CC1 | inactive
COc1ccc2ncnc(NCC3CCCO3)c2c1-c1ccc2c(c1)OCO2 (centres undefined) | inactive
Cn1nnnc1Sc1ncnc2scc(-c3cccc(N)c3)c12 | inactive
O=C(CCc1ccccc1Br)NCCc1nc2ccccc2[nH]1 | inactive
Cc1ccnc(CC(=S)N2CCN(c3cccc(C(F)(F)F)c3)CC2)c1 | inactive

SMILES | Potency
O=C1CCCC2=C1C1(CCCC1)N=C(Nc1nc3cc(Br)ccc3o1)N2 | inactive
CCOC(=O)C1CCN(c2ncc(-c3ccc4c(c3)OCCCO4)s2)CC1 | inactive
CN(C)c1cccc(-c2cc(N3CCC(C(N)=O)CC3)ncn2)c1 | inactive
Cc1ccc(OCCn2c(CCNC(=O)c3ccco3)nc3ccccc32)cc1 | inactive
Cc1ccnc(NC(=S)N2CCCN(c3cccc(C(F)(F)F)c3)CC2)c1 | inactive
c1nc(OCc2cnc[nH]2)c2cc(-c3ccc4c(c3)OCO4)ccc2n1 | inactive
Cc1cc(NS(=O)(=O)c2ccc(NC(=O)C(C)(C)c3ccc(Cl)c(Cl)c3)cc2)no1 | inactive
CNc1oc(-c2cccc3ncccc23)nc1C#N | inactive
COc1ccc(S(=O)(=O)Nc2cc(OC)cc3cccnc23)cc1 | inactive
Cc1cc2c(s1)c1cnn(Cc3ccc(-n4cncn4)cc3)c(=O)c1n2C | inactive
COc1ccc(C2Nc3ccccc3C(=O)N2Cc2cccs2)cc1COc1c(C)cccc1C (centres undefined) | inactive
COc1ccc(C2c3c(ncn(CCc4ccccc4)c3=N)Oc3ccc4ccccc4c32)cc1OC (centres undefined) | inactive
COc1ccc(-c2ccc(Nc3nc(-c4ccncc4)nc4ccccc34)cc2F)cc1F | inactive
O=C1CCCC2=C1C(c1[nH]ncc1Cl)N=C(Nc1nc3cc(Br)ccc3o1)N2 (centres undefined) | inactive
O=C(Nc1ccc2ccccc2c1)Nc1nnc(-c2ccc(Cl)cc2Cl)s1 | inactive
COc1cccc(CCN2C(=O)c3ccccc3NC2c2ccc(OC)c(COc3c(C)cc(NC(C)=O)cc3C)c2)c1 (centres undefined) | inactive
CC(=O)N1CCN(S(=O)(=O)c2ccc3c(c2)CC(=O)N3)CC1 | inactive
CCC(=O)NC(C)c1cc(Cl)c2cccnc2c1O (centres undefined) | inactive
N#Cc1cccc(S(=O)(=O)N2CCN(S(=O)(=O)c3ccc4c(c3)OCCO4)CC2)c1 | inactive
